# Values joined by “and” are separate entries in the source; they are usually repeats but may differ in a detail not shown here. Identical values can stand only once. Records with an inconclusive call do not appear. Some structures have more than one record in an assay (separate samples or runs), and their calls can disagree. Active and inactive are the calls of the source. Rule for the calls: active = hit-call score of the fitted dose curve at least 0.9, where 1 is the maximum; inconclusive = response in the unintended direction; inactive = score below 0.9.
# Target: Bile acid receptor (Homo sapiens) (UniProt Q96RI1)
# Sequence (Q96RI1 whole entry, looked up): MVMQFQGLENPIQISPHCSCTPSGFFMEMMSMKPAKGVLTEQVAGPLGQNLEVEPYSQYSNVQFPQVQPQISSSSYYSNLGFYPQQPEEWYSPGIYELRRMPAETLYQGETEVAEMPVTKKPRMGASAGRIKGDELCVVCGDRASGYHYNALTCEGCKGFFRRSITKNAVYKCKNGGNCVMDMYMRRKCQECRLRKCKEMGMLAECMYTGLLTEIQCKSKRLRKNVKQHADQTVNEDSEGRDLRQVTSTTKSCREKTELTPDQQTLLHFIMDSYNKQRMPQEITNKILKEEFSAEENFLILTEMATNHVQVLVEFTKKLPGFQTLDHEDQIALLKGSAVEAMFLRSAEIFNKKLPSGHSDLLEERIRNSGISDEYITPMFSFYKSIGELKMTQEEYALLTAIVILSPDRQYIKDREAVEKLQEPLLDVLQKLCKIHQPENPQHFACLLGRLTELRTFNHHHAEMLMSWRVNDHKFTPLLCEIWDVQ
# Assay: OT_FXR_FXRSRC1_1440: Odyssey Thera (OT) 24-hour HEK293T Protein-Complementation Assay for Farnesoid X receptor/SRC-1 Co-activator (AID 2283384)
# Method in brief: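 HEK293T cells were dosed with compound and read 24 h later by fluorescence intensity from protein-fragment complementation reporting FXR/SRC-1 co-activator interaction. Gain of signal was fitted relative to DMSO negative control as baseline.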
Structure (SMILES),outcome,AC50
O=S(=O)(O)C(F)(F)C(F)(F)C(F)(F)C(F)(F)C(F)(F)C(F)(F)F,inactive,
COc1ccc(O)c(C(C)(C)C)c1,inactive,
C1CC2OC2CC1C1CO1 (stereo not drawn),inactive,
CO/C=C(/C(=O)OC)c1ccccc1COc1cccc(C(F)(F)F)n1,,3.27 µM (active)
Cc1cccc(C)c1N,inactive,
CCSC(=O)N(CC)C1CCCCC1,inactive,
C[C@]12CCC(=O)C=C1CC[C@@H]1[C@@H]2CC[C@]2(C)C(=O)CC[C@@H]12,inactive,28.7 µM (active) and 30.7 µM (active)
c1cc2ccc3cccc4ccc(c1)c2c34,inactive,
CN(C)c1nc(=O)n(C2CCCCC2)c(=O)n1C,inactive,
CCC(C)c1cc([N+](=O)[O-])cc([N+](=O)[O-])c1O (stereo not drawn),inactive,
Clc1ccc(C(Cl)(Cl)Cl)cc1,inactive,
OCC(O)CO,inactive,

# Target: Retinoic acid receptor RXR-alpha (Homo sapiens) (UniProt P19793)
# Sequence (P19793 whole entry, looked up): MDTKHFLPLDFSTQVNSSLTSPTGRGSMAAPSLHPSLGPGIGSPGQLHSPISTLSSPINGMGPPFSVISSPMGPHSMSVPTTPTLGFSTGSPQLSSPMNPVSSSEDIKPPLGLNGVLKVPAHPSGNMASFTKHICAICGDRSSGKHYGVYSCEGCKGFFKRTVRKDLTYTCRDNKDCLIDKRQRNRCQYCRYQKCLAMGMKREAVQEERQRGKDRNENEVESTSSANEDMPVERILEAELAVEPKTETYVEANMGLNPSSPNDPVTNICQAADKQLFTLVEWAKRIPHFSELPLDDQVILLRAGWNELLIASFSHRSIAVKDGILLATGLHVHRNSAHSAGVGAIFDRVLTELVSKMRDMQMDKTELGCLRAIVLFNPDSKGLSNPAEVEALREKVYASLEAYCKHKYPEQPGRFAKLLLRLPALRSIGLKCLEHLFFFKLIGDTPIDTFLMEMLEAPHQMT
# Assay: OT_NURR1_NURR1RXRa_0480: Odyssey Thera (OT) 8-hour HEK293T Protein Complementation Assay for Nurr1/retinoid X receptor (RXR) (AID 2283385)
# Method in brief: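 HEK293T cells expressing Nurr1 and RXRα fused to reporter fragments were dosed with compound for 8 hours. Complex formation was read as fluorescence intensity and analysed as gain of signal against DMSO as baseline.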
Structure (SMILES),outcome,AC50
C=CC(N)=O,inactive,
O=S(=O)(O)C(F)(F)C(F)(F)C(F)(F)C(F)(F)C(F)(F)C(F)(F)F,inactive,
CCOCCOC(C)=O,inactive,
COc1ccc(O)c(C(C)(C)C)c1,inactive,
Cc1ccccc1O,inactive,
C1CC2OC2CC1C1CO1 (stereo not drawn),inactive,
ClC1=C(Cl)[C@]2(Cl)[C@@H]3[C@@H]4C[C@@H]([C@H]5O[C@@H]45)[C@@H]3[C@@]1(Cl)C2(Cl)Cl,,77.7 µM (active) and 81.5 µM (active)
CO/C=C(/C(=O)OC)c1ccccc1COc1cccc(C(F)(F)F)n1,inactive,50 µM (active)
O=C(NC(=O)c1cc(F)c(F)cc1Cl)Nc1cc(F)ccc1N1CCC(C(=O)O)CC1,inactive,
CCSC(=O)N(CC)C1CCCCC1,inactive,
CCOP(=S)(OCC)SCSC(C)(C)C,inactive,
C[C@]12CCC(=O)C=C1CC[C@@H]1[C@@H]2CC[C@]2(C)C(=O)CC[C@@H]12,inactive,
O=C(N[C@H]1CN2CCC1CC2)c1cc2ccoc2cn1,inactive,
O=C(NC(=O)c1c(F)cccc1F)Nc1cc(Cl)c(OC(F)(F)C(F)F)c(Cl)c1,inactive,
Cc1ccccc1CO[C@@H]1C[C@@]2(C(C)C)CC[C@]1(C)O2,,81.2 µM (active)
Cc1ccccc1[N+](=O)[O-],inactive,
Clc1ccc(Cl)cc1,inactive,
CN(C)CCO,inactive,
c1cc2ccc3cccc4ccc(c1)c2c34,inactive,
CN(C)c1nc(=O)n(C2CCCCC2)c(=O)n1C,inactive,
COS(=O)(=O)OC,inactive,
CCC(C)c1cc([N+](=O)[O-])cc([N+](=O)[O-])c1O (stereo not drawn),inactive,
O=C(O)C(F)(F)C(F)(F)C(F)(F)C(F)(F)C(F)(F)F,inactive,
CCC(C)(CC)c1cc(NC(=O)c2c(OC)cccc2OC)on1,inactive,
Clc1ccc(C(Cl)(Cl)Cl)cc1,inactive,
O=S(=O)(O)C(F)(F)C(F)(F)C(F)(F)C(F)(F)F,inactive,
ClC1=C(Cl)[C@]2(Cl)[C@@H]3[C@@H](Cl)[C@H]4O[C@H]4[C@@H]3C1(Cl)C2(Cl)Cl,inactive,79.6 µM (active)
OCC(O)CO,inactive,
